Screens from PubChem BioAssay.
A selection: hits, their analogues and other compounds. The true share with any hit is near 4%.
HIF-2a inh: HIF-2a inhibition; 786-0 RCC cells HIF-2a reporter, luciferase luminescence, overnight; inhibition, % at 18.8 µM; hit rate 0.72% among 360,000;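 active = inhibition of the luminescence signal of 40% or more relative to plate controls, in a single-dose primary screen at 18.75 µM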
KKLEB tox: counter-screen for CF NF-kB inhibitors: cytotoxicity; hit rate 0.36% among 360,000; activity change (cytotoxicity), % at 5 µM; KKLEB CF airway cells viability, ATPlite luminescence, overnight; stronger effect = lower value; cells stimulated with P. aeruginosa culture filtrate; AID 602141;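 active = corrected activity change at or below -50% at 5 µM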
Peg3 promoter: reduces Peg3 promoter-driven luciferase expression in HeLa. inhibition, % at 20 µM. AID 588405. HeLa PEG-Prom luciferase reporter, luminescence, overnight. hit rate 1.7% among 360,000;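 active = inhibition of at least 50% at 20 µM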
TROY NFkB inh: inhibitors of TROY-dependent NF-kB signaling. Q293 LMP1-TROYcd NF-kB luciferase reporter, 4 h. inhibition, % at 10 µM. hit rate 0.98% among 360,000. AID 1347056;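 active = compounds whose plate-normalised and pattern-corrected inhibition of the luciferase reporter signal at the single screening dose is 50% or more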
CF NFkB inh: cystic fibrosis NF-kB activation inhibition | KKLEB NF-kB-GFP reporter, PAF-induced, GFP fluorescence overnight | inhibition, % at 5 µM | hit rate 0.86% among 360,000 | AID 588850;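 active = at least 50% inhibition at 5 µM, scaled per plate between neutral and stimulator controls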;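 also: PAF is a Pseudomonas aeruginosa culture filtrate used as stimulus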
TWEAK-Fn14 inh: TWEAK-Fn14 signaling inhibition; TWEAK-stimulated Fn14 reporter cells, luciferase luminescence, 8 h; inhibition, % at 10 µM; hit rate 2% among 360,000; AID 1159606; in the data active = inhibition above about 50%
Of the large screens only hits and unclear results are named; the others gave an inactive call.

c1ccc(CCNc2ncnc3ccccc23)cc1	TWEAK-Fn14 inh 67.9
O=C(COC(=O)c1cc([N+](=O)[O-])ccc1N1CCOCC1)Nc1ccc(Cl)cn1	Peg3 promoter 53
c1ccc(OCCNc2ccn3nc(-c4ccc(OCCN5CCOCC5)cc4)cc3n2)cc1	TWEAK-Fn14 inh 54
COCc1cc(C)nc(SCc2ccc([N+](=O)[O-])cc2)c1C#N	none
COC(=O)c1ccccc1NC(=S)NC(=O)c1ccc2ccccc2c1	none
CCN(CC)CCNc1ccc(CO)c2oc3cc(Cl)ccc3c(=O)c12	Peg3 promoter 100.8
Nc1nc(CSCc2ccccc2)nc(N2CCOCC2)n1	TWEAK-Fn14 inh 61 (no result: TROY NFkB inh)
Cn1nccc1C(=O)Nc1ccc2c(c1)OCCO2	TROY NFkB inh 55.7, TWEAK-Fn14 inh 74.4
CN(C)c1ccc(/C=N/N=C/c2ccccc2O)cc1	TWEAK-Fn14 inh 59
COc1ccc(C2CC(=O)N(CC(=O)NCC3CCCO3)c3ccccc3S2)cc1 (configuration not stated)	TROY NFkB inh 52
COc1ccccc1CNC(=O)Nc1nc(C(N)C(C)C)cs1 (configuration not stated)	none
c1csc(-c2nc3c4ccccc4c4ccccc4c3[nH]2)c1	TWEAK-Fn14 inh 69.3
Cc1noc(C)c1-c1csc(N2CCC(C(N)=O)CC2)n1	none
O=C(NCC1CCCO1)c1c(O)c2cccc3c2n(c1=O)CCC3 (configuration not stated)	none
N=c1c(C(=O)NCCc2ccccc2)cc2c(=O)n3ccccc3nc2n1Cc1ccco1	TWEAK-Fn14 inh 75.0
COc1ccc(/C=N/Nc2cc(C)nc3ccccc23)cc1	Peg3 promoter 103.0
C=CC[C@@H](CC(=O)N(CCO)Cc1ccccc1)C(=O)N[C@H](COC(=O)[C@@H](CC=C)Cc1ccc(F)cc1)Cc1ccccc1	none
CC(C)(C)c1ccc(OCC(=O)NNC(=S)NC(=O)c2ccco2)c(Br)c1	KKLEB tox -78.2, CF NFkB inh 58.4
CCC(CC)C(=O)OCC(=O)C1(O)CCC2C3CCC4=CC(=O)CCC4(C)C3C(O)CC21C (configuration not stated)	CF NFkB inh 64
CC(C)c1ccc(-n2nc3ccc(N)cc3n2)cc1	TWEAK-Fn14 inh 51
O=S(=O)(NCc1nnc2ccccn12)c1ccc(Cl)cc1	none
CCCCCCCCCCOC(=O)Cn1c(COc2cccc(C)c2)[n+](C)c2ccccc21	TWEAK-Fn14 inh 51.3
Cc1cc([N+](=O)[O-])ccc1-c1ccc(/C=N/NC(=O)c2ccc(Br)o2)o1	Peg3 promoter 110.5
Cc1cccc(NC(=O)/C(=C\c2ccc([N+](=O)[O-])o2)NC(=O)c2ccc(Cl)cc2)c1	Peg3 promoter 56
COc1ccc(/C=C2/SC(=O)N(CCC(=O)Nc3ccccc3C(=O)O)C2=S)cc1	HIF-2a inh 57
COc1ccc(/C=N/NC(=S)Nc2cccc(C(=O)O)c2)cc1OC	TWEAK-Fn14 inh 76
COC1=CC(=O)OC(c2ccc(C#N)cc2)C1 (configuration not stated)	none (no result: KKLEB tox, Peg3 promoter, TROY NFkB inh, CF NFkB inh, TWEAK-Fn14 inh)
O=C(NCc1cccs1)C1CCCN1C(=O)Nc1ccccc1Cl (configuration not stated)	none
CCOC(=O)[C@]12CCC=C1N(Cc1ccc(Cl)cc1Cl)C(=O)[C@H](CC(=O)N1CCCCC1)C2	none (no result: KKLEB tox, Peg3 promoter, CF NFkB inh)
N#C/C(=C\c1ccncc1)c1nc2ccccc2o1	none
CC(=O)Nc1ccc(/C=C(\C#N)C(=O)NC2CCCCC2C)cc1 (configuration not stated)	none
CS(=O)(=O)N1CCc2cc(-c3csc(NC(=O)Cc4ccccc4)n3)ccc21	TWEAK-Fn14 inh 58
CC1CCCCC12NC(=O)N(CC(=O)N1CCN(C(=O)c3cccs3)CC1)C2=O (configuration not stated)	none
CC(C)(C)NC(=S)Nc1ccc(Br)cc1	none
CCN(CC)C(=S)Oc1ccc(Cl)cc1Cl	TWEAK-Fn14 inh 96.5
C/C(=N\NC(=O)COc1ccc(C(C)(C)C)cc1)c1ccccc1	none
O=CNC1c2ccccc2CCc2ccccc21	none
CC(=O)Nc1ccc(NC(=O)COc2ccc3c(c2)CCC3)cc1	none
CC1=C(SCc2ccccc2)C(=O)c2ccccc2C1=O	Peg3 promoter 85, CF NFkB inh 89, TWEAK-Fn14 inh 88
CCOC(=O)C(CC)n1cnc2c(nnn2-c2ccccc2)c1=O (configuration not stated)	none
COc1c(C)cccc1C(=O)NC(=S)Nc1ccccc1N1CCCC1	TROY NFkB inh 68, TWEAK-Fn14 inh 57
Cn1nnnc1SCc1ccc(C(=O)Nc2nccs2)cc1	none
Clc1ccccc1Nc1nc(-c2ccncc2)nc2ccccc12	none
O=C(CNC(=O)c1cccs1)c1ccc(Cl)cc1	none
CC(C)(C)C(=O)NC(=S)Nc1ccc(Cc2ccncc2)cc1	none
CCCCN1C=CC(=C2C(=O)c3ccccc3C2=O)C=C1	HIF-2a inh 89, KKLEB tox -72, Peg3 promoter 110, TROY NFkB inh 85, TWEAK-Fn14 inh 99
NNc1nc2sc3c(c2c(=O)n1Cc1ccccc1)CCC3	none
COc1cc(NC(=O)CC(C)S(=O)(=O)c2ccc3c(c2)NC(=O)CO3)cc(OC)c1OC (configuration not stated)	none
Cc1cccc(Oc2coc3cc(O)ccc3c2=O)c1	none
CN(C)c1cc(O)c(C(=S)Nc2ccccc2)c(N(C)C)c1	none
CC1CN(c2nc3ccccn3c(=O)c2C=O)CC(C)O1 (configuration not stated)	none
CC(=O)NC12CC3CC(C1)CC(C(=O)OCC(=O)c1ccc4c(c1)OCCO4)(C3)C2	TROY NFkB inh 54, TWEAK-Fn14 inh 58
COc1cc(C2c3[nH]c4ccccc4c3CC3COC(=O)N32)cc(OC)c1O (configuration not stated)	none
O=C1C=CC(=Nc2ccc3c(c2)Cc2cc(F)ccc2-3)O1	TWEAK-Fn14 inh 56.3
COc1ccc(-c2csc(NC(=O)C3CCN(C(=O)c4ccc(F)cc4)CC3)n2)cc1OC	none
CCOC(=O)CC(=O)CSc1nc2sc(C)cc2c(=O)n1Cc1ccco1	none
Cc1ccc(S(=O)(=O)n2nc(C)cc2C)cc1	none
CC/C(=C\C1CCCCC1)C(NP(=O)(c1ccccc1)c1ccccc1)c1ccccc1 (configuration not stated)	Peg3 promoter 59
